Results: PubChem BioAssay AID624417 (National Center for Advancing Translational Sciences (NCATS), 2012)
The campaign covered roughly 410,000 compounds. About 6,400 (1.6%) were called active. Where a call stands in place of a potency, no number is given. About 20% were inconclusive and are not listed. Calls follow the shape of the dose curve; as a rule, active = well fitted inhibition curve with a large enough effect; inconclusive = small, poorly fitted or top-dose-only effect; inactive = no such curve, though single readings can be large or run the other way. Many of the other results were omitted from the sample, so actives are more common in it than they were.

molecular target: Glucagon-like peptide 1 receptor (Homo sapiens) (UniProt P43220); assay: qHTS of GLP-1 Receptor Inverse Agonists (Inhibition Mode); conditions: HEK293 GLP-1R CRE-luciferase, luminescence, 24 h, GLP-1R form is constitutively active; series mostly up to 38.3 µM; also: nearly all actives have a fitted effect of over 55% in size
Sequence (P43220 whole entry, looked up): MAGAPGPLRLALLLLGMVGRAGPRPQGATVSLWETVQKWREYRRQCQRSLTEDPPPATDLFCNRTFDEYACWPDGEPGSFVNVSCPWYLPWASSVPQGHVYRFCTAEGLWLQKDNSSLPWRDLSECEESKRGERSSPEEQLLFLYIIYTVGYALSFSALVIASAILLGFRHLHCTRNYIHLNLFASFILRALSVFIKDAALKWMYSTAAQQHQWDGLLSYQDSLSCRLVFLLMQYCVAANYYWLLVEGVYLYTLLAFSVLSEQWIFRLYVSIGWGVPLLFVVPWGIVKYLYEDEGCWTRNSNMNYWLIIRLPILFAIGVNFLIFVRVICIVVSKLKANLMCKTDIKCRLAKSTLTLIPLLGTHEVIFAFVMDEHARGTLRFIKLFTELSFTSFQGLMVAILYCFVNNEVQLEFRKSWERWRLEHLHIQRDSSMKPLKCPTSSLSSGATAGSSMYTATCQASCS
How it was run: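 Readout was luciferase luminescence, measured 12 min after detection reagent at room temperature. Beforehand, GLP-1R reporter HEK293 cells had sat 12 h, then received compounds for 24 hr at 37 deg C.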
Potency is read from the fitted curve at half-maximal effect.

Compound | Potency
COc1ccc(C(O)c2nc(-c3ccc(OC)nc3)cs2)cc1 (configuration not stated) | inactive
Cc1ccccc1NC(=O)CSc1nc2ccc(Nc3nc(N4CCOCC4)nc(N4CCOCC4)n3)cc2s1 | inactive
CSc1ncnc2c1ncn2CCCNCC(C)c1ccccc1 (configuration not stated) | inactive
CCN1C(=O)[C@@H]2[C@@H]3CN(S(=O)(=O)c4ccccc4C)[C@@H](c4ccc(Cl)cc4)[C@@H]3C(=O)C[C@@H]2C1=O | inactive
CC1=NN(C(=O)c2ccccc2Br)C(O)(c2cccnc2)C1 (configuration not stated) | inactive
CC(=O)c1ccc(Nc2nc(C(N)c3ccccc3)cs2)cc1 (configuration not stated) | inactive
O=C1c2ccccc2C(=O)C1c1ccccc1F | inactive
CC(=O)C[C@@H]1OC[C@H](C)N1S(=O)(=O)c1ccc(C)cc1 | inactive
CCCCN(Cc1ccccc1)C(=O)C1CCN(Cc2sccc2C)CC1 | 7.08 µM (active)
Cc1cccc(N2CC(C(=O)Nc3ccccc3N3CCCC3)CC2=O)c1C (configuration not stated) | inactive
Nc1ncnc2c1ncn2[C@@H]1O[C@H](CNC(=O)[C@H](N)Cc2cccnc2)[C@@H](O)[C@H]1O | inactive
CCOc1ccc(S(=O)(=O)NCCC(=O)NNC(=O)c2ccc(F)cc2)cc1 | inactive
CN(C)C(CNC(=O)c1cccc(S(=O)(=O)N2CCc3ccccc3C2)c1)c1ccccc1 (configuration not stated) | inactive
COC(=O)c1ccc2c(c1)S(=O)(=O)NC2C (configuration not stated) | inactive
COc1cc(C)c(CN2CCN(C(=O)CCC(=O)c3ccc(C)s3)CC2)cc1OC | inactive
COCC(=O)N1CCCC(C(=O)c2ccc(C(F)(F)F)cc2)C1 (configuration not stated) | inactive
COc1ccccc1C(=O)NC(=S)NC12CC3CC(CC(C3)C1)C2 | inactive
CC(C)(C)c1nc2ccccc2c(=O)n1N1C(=O)c2ccccc2C1=O | 10 µM (active)
Cc1ccccc1OCC(=O)Nc1ccc(N2CCN(C(=O)C(C)C)CC2)c(Cl)c1 | 3.98 µM (active)
COc1ccc2c(c1)C=CC1(O2)N(CCO)c2ccccc2C1(C)C (configuration not stated) | 2.51 µM (active)
Cc1cc2oc(C(=O)N(Cc3ccc(Cl)cc3)Cc3ccco3)c(C)c2cc1Cl | inactive

Compound | Potency
CCc1nc2ccc(C(=O)N(C)CCN(C)C)cn2c1N(CC)CCOC | inactive
CC(=O)NN=C(C)c1ccc(NC(=O)C2CC2)cc1 | inactive
COc1cc(C(=O)NC2CCN(Cc3ccccc3)CC2)cc(Cl)c1OC(C)C | 10 µM (active)
Cc1cc(C)c2nc(N(CCN(C)C)C(=O)/C=C/c3cccs3)sc2c1 | inactive
O=C(CSc1ncn[nH]1)Nc1nc2c(F)c(F)c(F)cc2s1 | inactive
O=[N+]([O-])c1ccc(C(S(=O)(=O)Cc2ccccc2)S(=O)(=O)Cc2ccccc2)cc1 | inactive
CC(=O)Nc1ccc(OCC(O)CN2CCN(c3ccccc3Cl)CC2)cc1 (configuration not stated) | inactive
CC(C)n1cnc2c(Nc3cccc(Cl)c3)nc(N(CCO)CCCO)nc21 | 10 µM (active)
C[C@H]1CN([C@@H](C)CO)C(=O)CCCn2cc(nn2)CO[C@@H]1CN(C)S(=O)(=O)c1cccs1 | inactive
CNc1cnc(-c2cc(OC)c(OC)c(OC)c2)cn1 | inactive
CN1CCN(CCCNC(=O)c2cc3c(=O)oc4ccccc4c3s2)CC1 | inactive
O=C(CN1CCCCCC1)Nc1ccc(Br)cc1Br | 10 µM (active)
COc1ccc(CC(N)c2csc(NC(=O)NC(c3ccccc3)c3ccccc3)n2)cc1 (configuration not stated) | inactive
Cc1ccccc1NC(=O)Cc1nc(COC(=O)CNC(=O)c2ccc(Cl)cc2Cl)cs1 | inactive
Cc1c(C)n(Cc2ccc(Cl)cc2)c2ccc(C(=O)NCCc3ccc(S(N)(=O)=O)cc3)cc12 | inactive
S=C(NCc1ccc(Cl)cc1)NC12CC3CC(CC(C3)C1)C2 | 8.91 µM (active)
Nc1nc2cc(Cl)ccc2n1N | inactive
CC(C)C[C@H]1CN([C@@H](Cc2ccccc2)CN2CCC[C@@H]2CN2C(=O)C(=O)NC[C@@H]2Cc2ccc(O)cc2)C(=O)C(=O)N1CCc1ccccc1 | inactive
COCCN(CCOC)S(=O)(=O)c1ccc(/C(O)=C(\C#N)c2nc3ccccc3[nH]2)cc1 | inactive
Cc1ccc(S(=O)(=O)NN=C2CC(C)(C)CC(=O)C2(C)C)cc1 | inactive
CCCS(=O)(=O)NC(=O)C1(C)CCCN(C(=O)c2cccs2)C1 (configuration not stated) | inactive

Compound | Potency
COc1cccc(N2CCN(CC(=O)Nc3ccnn3C3CCCC3)CC2)c1 | inactive
Cc1cc(S(=O)(=O)Nc2ccc(C(=O)NCC(c3ccco3)N3CCCC3)cc2)ccc1F (configuration not stated) | inactive
CCCCNC(=O)C(=O)c1ccccc1NC(C)=O | inactive
NC(=O)c1ccc(NC(=O)COC(=O)C(Cc2ccccc2)NC(=O)c2ccccc2)cc1 (configuration not stated) | inactive
CCn1c(-c2cccnc2Cl)nc2cc(C)c(C)cc21 | inactive
COc1ccc(NC(=O)CCN2CCN(CCO)CC2)cc1 | inactive
COc1ccc(C(=O)NC(=S)Nc2ccccc2N2CCN(S(C)(=O)=O)CC2)cc1OC | inactive
FC(F)Oc1ccccc1C1CC(c2ccc(Br)s2)Nc2ncnn21 (configuration not stated) | 7.94 µM (active)
CC1(C(=O)NS(=O)(=O)c2cccc(OC(F)F)c2)CCN1C(=O)C1CC1 (configuration not stated) | inactive
CC1(C(=O)Nc2cccc3cccnc23)CCN1C(=O)CCC1CCCC1 (configuration not stated) | inactive
Cc1onc(-c2ccccc2Cl)c1C(=O)NCCn1ccc2ccccc21 | 6.31 µM (active)
CCN(CC)C(=O)C1=C(C)N(Cc2ccc(F)cc2)C(=O)C(CC(=O)NC2CCCC2)C1 (configuration not stated) | inactive
CSc1ncnc2c1ncn2CCCNCC1CCCCC1 | inactive
Cc1cccc(N2CCN(C(=O)c3ccc4c(c3)CCN4S(=O)(=O)c3ccccc3)CC2)c1C | 7.94 µM (active)
COCCCn1c(C(=O)NC2CCCCC2)cc2c(=O)n3cccc(C)c3nc21 | inactive
Cc1cc(Cl)ccc1OCCCC(=O)NCc1ccncc1 | inactive
Oc1c(CN2CCN(c3ccc(F)cc3)CC2)cc(Cl)c2cccnc12 | 2.51 µM (active)
OC[C@@H]1CN(Cc2cccs2)C[C@H](n2cnc3c(Nc4ccccc4)ncnc32)O1 | inactive
COc1cc(SC)ccc1C(=O)Nc1nc(C)cs1 | 1.12 µM (active)
C[C@@H]1CN([C@@H](C)CO)C(=O)c2c(c3ccccc3n2C)-c2ccccc2CO[C@H]1CN(C)C(=O)C1CC1 | inactive
